Measured values reported in PubChem BioAssay AID1159580 (chemical genetic matrix, 2015).
Several values for one entry are separate records, joined by “and”; a condition that tells them apart may be missing. Equal values may be shown once. Hit rate of the full screen: of about 5,500 compounds, about 2,000 (36%) were called active. Another 18% or so got no clear call; they are omitted. The list shows a part of the results. Unmarked numbers belong to inactive results. Rule as the data show it: active = normalized growth mostly below about 0.91 (no sharp cut-off); inconclusive = no clear call, values can overlap the other calls; inactive = mostly above about 0.92.

Assay: chemical genetic growth profiling, strain panel (AID 1159580);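 also: tested at 20 µM; growth read once vehicle control cultures reached saturation at 30 °C; 1 = growth at the plate median or of vehicle wells; lower values mean less growth of the strain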
Settings: S. cerevisiae deletion strains, growth OD

O=C1c2c(O)cccc2Cc2cccc(O)c21
normalized growth (locus YAL013W, strain DEP1, stronger effect = lower value): 1.04 | normalized growth (locus YAL021C, strain ccr4, stronger effect = lower value): 0.958 | normalized growth (locus YAL026C, strain drs2, stronger effect = lower value): 0.988 | normalized growth (locus YAL030W, strain snc1, stronger effect = lower value): 0.986 | normalized growth (locus YBL061C, strain skt5, stronger effect = lower value): 1 | normalized growth (locus YBR009C, strain hhf1, stronger effect = lower value): 0.997 | normalized growth (locus YBR021W, strain FUR4, stronger effect = lower value): 1 | normalized growth (locus YBR023C, strain chs3, stronger effect = lower value): 0.988 | normalized growth (locus YBR171W, strain sec66, stronger effect = lower value): 0.975 | normalized growth (locus YBR229C, strain ROT2, stronger effect = lower value): 0.998 | normalized growth (locus YBR231C, strain swc5, stronger effect = lower value): 0.981 | normalized growth (locus YBR279W, strain paf1, stronger effect = lower value): 0.966 | normalized growth (locus YCL011C, strain gbp2, stronger effect = lower value): 0.973 | normalized growth (locus YCL016C, strain dcc1, stronger effect = lower value): 1.03 | normalized growth (locus YCL029C, strain bik1, stronger effect = lower value): 0.992 | normalized growth (locus YCL061C, strain MRC1, stronger effect = lower value): 0.978 | normalized growth (locus YCL069W, strain vba3, stronger effect = lower value): 1.01 | normalized growth (locus YCR088W, strain abp1, stronger effect = lower value): 1.01 | normalized growth (locus YDL005C, strain med2, stronger effect = lower value): 0.978 | normalized growth (locus YDL035C, strain GPR1, stronger effect = lower value): 1.02 | normalized growth (locus YDL040C, strain nat1, stronger effect = lower value): 0.999 | normalized growth (locus YDL074C, strain BRE1, stronger effect = lower value): 1.04 | normalized growth (locus YDL101C, strain DUN1, stronger effect = lower value): 1.01 | normalized growth (locus YDL134C, strain PPH21, stronger effect = lower value): 1.02 | normalized growth (locus YDL185W, strain tfp1, stronger effect = lower value): 0.999 | normalized growth (locus YDL192W, strain arf1, stronger effect = lower value): 0.994 | normalized growth (locus YDR001C, strain nth1, stronger effect = lower value): 0.988 | normalized growth (locus YDR069C, strain doa4, stronger effect = lower value): 0.946 | normalized growth (locus YDR101C, strain arx1, stronger effect = lower value): 0.99 | normalized growth (locus YDR137W, strain rgp1, stronger effect = lower value): 0.848 | normalized growth (locus YDR159W, strain sac3, stronger effect = lower value): 0.982 | normalized growth (locus YDR162C, strain NBP2, stronger effect = lower value): 1.03 | normalized growth (locus YDR195W, strain ref2): 1.11 | normalized growth (locus YDR297W, strain sur2, stronger effect = lower value): 1.01 | normalized growth (locus YDR318W, strain mcm21, stronger effect = lower value): 0.994 | normalized growth (locus YDR334W, strain swr1, stronger effect = lower value): 0.936 | normalized growth (locus YDR335W, strain msn5, stronger effect = lower value): 0.999 | normalized growth (locus YDR388W, stronger effect = lower value): 0.992 | normalized growth (locus YDR392W, strain spt3, stronger effect = lower value): 0.986 | normalized growth (locus YDR502C, strain sam2, stronger effect = lower value): 1.01 | normalized growth (locus YEL003W, strain gim4, stronger effect = lower value): 1.03 | normalized growth (locus YEL037C, strain rad23, stronger effect = lower value): 1 | normalized growth (locus YEL061C, strain CIN8 (second series), stronger effect = lower value): 0.986 | normalized growth (locus YEL061C, strain CIN8, stronger effect = lower value): 1 | normalized growth (locus YER015W, strain faa2, stronger effect = lower value): 1.01 | normalized growth (locus YER016W, strain bim1, stronger effect = lower value): 1.01 | normalized growth (locus YER110C, stronger effect = lower value): 0.997 | normalized growth (locus YER111C, strain swi4, stronger effect = lower value): 1.01 | normalized growth (locus YER155C, strain BEM2 (second series), stronger effect = lower value): 0.957 | normalized growth (locus YER155C, strain BEM2, stronger effect = lower value): 0.997 | normalized growth (locus YER167W, strain BCK2, stronger effect = lower value): 1 | normalized growth (locus YFR010W, strain ubp6, stronger effect = lower value): 0.957 | normalized growth (locus YGL078C, strain dbp3, stronger effect = lower value): 0.992 | normalized growth (locus YGL086W, strain mad1, stronger effect = lower value): 1 | normalized growth (locus YGL167C, strain pmr1, stronger effect = lower value): 0.962 | normalized growth (locus YGL173C, strain kem1, stronger effect = lower value): 0.996 | normalized growth (locus YGL227W, strain vid30, stronger effect = lower value): 0.976 | normalized growth (locus YGL240W, strain doc1, stronger effect = lower value): 0.985 | normalized growth (locus YGL248W, strain PDE1, stronger effect = lower value): 1.02 | normalized growth (locus YGL253W, strain hxk2, stronger effect = lower value): 0.963 | normalized growth (locus YGR078C, strain PAC10, stronger effect = lower value): 1.03 | normalized growth (locus YGR135W, strain pre9, stronger effect = lower value): 0.999 | normalized growth (locus YGR252W, strain gcn5, stronger effect = lower value): 1.02 | normalized growth (locus YHR013C, strain ard1, stronger effect = lower value): 1 | normalized growth (locus YHR027C, strain rpn1, stronger effect = lower value): 0.976 | normalized growth (locus YHR030C, strain SLT2, stronger effect = lower value): 1.01 and 1.06 | normalized growth (locus YHR079C, strain IRE1 (second series), stronger effect = lower value): 0.994 | normalized growth (locus YHR079C, strain IRE1, stronger effect = lower value): 1.08 | normalized growth (locus YHR094C, strain hxt1, stronger effect = lower value): 0.993 | normalized growth (locus YHR129C, strain ARP1, stronger effect = lower value): 1.01 | normalized growth (locus YHR142W, strain chs7, stronger effect = lower value): 1.02 | normalized growth (locus YHR200W, strain rpn10, stronger effect = lower value): 1 | normalized growth (locus YIL066C, strain RNR3, stronger effect = lower value): 1.02 | normalized growth (locus YIL073C, strain SPO22, stronger effect = lower value): 1.03 | normalized growth (locus YIL125W, strain kgd1, stronger effect = lower value): 1 | normalized growth (locus YIR030C, strain dcg1, stronger effect = lower value): 0.992 | normalized growth (locus YJL092W, strain hpr5, stronger effect = lower value): 1.01 | normalized growth (locus YJL095W, strain BCK1 (second series), stronger effect = lower value): 0.967 | normalized growth (locus YJL095W, strain BCK1, stronger effect = lower value): 1.05 and 1.06 | normalized growth (locus YJL115W, strain asf1, stronger effect = lower value): 0.982 | normalized growth (locus YJL129C, strain trk1, stronger effect = lower value): 1.05 | normalized growth (locus YJL134W, strain LCB3, stronger effect = lower value): 1.01 | normalized growth (locus YJL154C, strain vps35, stronger effect = lower value): 0.988 | normalized growth (locus YJL164C, strain tpk1, stronger effect = lower value): 1.02 | normalized growth (locus YJL166W, strain qcr8, stronger effect = lower value): 0.984 | normalized growth (locus YJL168C, strain set2, stronger effect = lower value): 0.99 | normalized growth (locus YJL187C, strain SWE1 (second series), stronger effect = lower value): 1.02 | normalized growth (locus YJL187C, strain SWE1, stronger effect = lower value): 1 | normalized growth (locus YJR043C, strain POL32, stronger effect = lower value): 1.06 | normalized growth (locus YJR066W, strain TOR1, stronger effect = lower value): 0.994 | normalized growth (locus YJR075W, strain HOC1, stronger effect = lower value): 1.03 | normalized growth (locus YKL009W, strain mrt4, stronger effect = lower value): 1.01 | normalized growth (locus YKL068W, stronger effect = lower value): 0.99 | normalized growth (locus YKL085W, strain MDH1 (second series), stronger effect = lower value): 0.994 | normalized growth (locus YKL085W, strain MDH1, stronger effect = lower value): 0.994 | normalized growth (locus YKL160W, strain elf1, stronger effect = lower value): 1 | normalized growth (locus YKR001C, strain vps1, stronger effect = lower value): 1.01 | normalized growth (locus YKR026C, strain gcn3, stronger effect = lower value): 0.991 | normalized growth (locus YKR091W, strain srl3, stronger effect = lower value): 0.985 | normalized growth (locus YLL001W, strain dnm1, stronger effect = lower value): 1 | normalized growth (locus YLL026W, stronger effect = lower value): 1 | normalized growth (locus YLL041C, strain sdh2, stronger effect = lower value): 0.997 | normalized growth (locus YLR027C, strain aat2, stronger effect = lower value): 1.03 | normalized growth (locus YLR039C, strain RIC1, stronger effect = lower value): 1.24 | normalized growth (locus YLR058C, strain SHM2, stronger effect = lower value): 1.01 | normalized growth (locus YLR102C, strain apc9, stronger effect = lower value): 0.995 | normalized growth (locus YLR113W, strain HOG1, stronger effect = lower value): 1.13 | normalized growth (locus YLR221C, strain rsa3, stronger effect = lower value): 0.985 | normalized growth (locus YLR258W, strain gsy2, stronger effect = lower value): 0.976 | normalized growth (locus YLR262C, strain YPT6 (second series), stronger effect = lower value): 0.862 | normalized growth (locus YLR262C, strain YPT6, stronger effect = lower value): 1.28 | normalized growth (locus YLR268W, strain sec22, stronger effect = lower value): 1.02 | normalized growth (locus YLR320W, strain mms22, stronger effect = lower value): 0.996 | normalized growth (locus YLR330W, strain CHS5, stronger effect = lower value): 1 | normalized growth (locus YLR342W, strain FKS1 (second series), stronger effect = lower value): 1.01 | normalized growth (locus YLR342W, strain FKS1, stronger effect = lower value): 0.996 | normalized growth (locus YLR357W, strain rsc2, stronger effect = lower value): 0.921 | normalized growth (locus YLR370C, strain arc18, stronger effect = lower value): 0.985 | normalized growth (locus YLR371W, strain rom2, stronger effect = lower value): 1 | normalized growth (locus YLR384C, strain iki3, stronger effect = lower value): 0.974 | normalized growth (locus YLR418C, strain cdc73, stronger effect = lower value): 1.11 | normalized growth (locus YML016C, strain PPZ1, stronger effect = lower value): 1 | normalized growth (locus YML032C, strain rad52, stronger effect = lower value): 0.996 | normalized growth (locus YML120C, strain ndi1, stronger effect = lower value): 1.02 | normalized growth (locus YML124C, strain tub3, stronger effect = lower value): 0.988 | normalized growth (locus YMR058W, strain fet3, stronger effect = lower value): 0.999 | normalized growth (locus YMR078C, strain ctf18, stronger effect = lower value): 0.999 | normalized growth (locus YMR125W, strain sto1, stronger effect = lower value): 0.988 | normalized growth (locus YMR129W, stronger effect = lower value): 0.995 | normalized growth (locus YMR205C, strain PFK2, stronger effect = lower value): 1.03 | normalized growth (locus YMR223W, strain ubp8, stronger effect = lower value): 1 | normalized growth (locus YMR231W, strain pep5, stronger effect = lower value): 0.976 | normalized growth (locus YMR263W, strain SAP30, stronger effect = lower value): 1.02 | normalized growth (locus YMR307W, strain GAS1, stronger effect = lower value): 0.997 | normalized growth (locus YNL067W, strain RPL9B, stronger effect = lower value): 1.04 | normalized growth (locus YNL071W, strain lat1, stronger effect = lower value): 1.02 | normalized growth (locus YNL183C, strain NPR1, stronger effect = lower value): 1 | normalized growth (locus YNL209W, strain ssb2, stronger effect = lower value): 1 | normalized growth (locus YNL233W, strain BNI4, stronger effect = lower value): 1.05 | normalized growth (locus YNL248C, strain rpa49, stronger effect = lower value): 0.906 | normalized growth (locus YNL250W, strain rad50, stronger effect = lower value): 0.99 | normalized growth (locus YNL271C, strain bni1, stronger effect = lower value): 0.989 | normalized growth (locus YNL298W, strain CLA4, stronger effect = lower value): 0.985 | normalized growth (locus YNL307C, strain MCK1, stronger effect = lower value): 1.01 | normalized growth (locus YNL322C, strain KRE1 (second series), stronger effect = lower value): 0.988 | normalized growth (locus YNL322C, strain KRE1, stronger effect = lower value): 1 | normalized growth (locus YNR049C, strain mso1, stronger effect = lower value): 1.01 | normalized growth (locus YNR052C, strain pop2, stronger effect = lower value): 0.993 | normalized growth (locus YOL012C, strain htz1): 0.791 | normalized growth (locus YOL147C, strain pex11, stronger effect = lower value): 0.997 | normalized growth (locus YOR001W, strain rrp6, stronger effect = lower value): 0.979 | normalized growth (locus YOR061W, strain CKA2, stronger effect = lower value): 1.01 | normalized growth (locus YOR069W, strain VPS5, stronger effect = lower value): 1.01 | normalized growth (locus YOR070C, strain gyp1, stronger effect = lower value): 1.03 | normalized growth (locus YOR080W, strain dia2, stronger effect = lower value): 1 | normalized growth (locus YOR083W, strain WHI5, stronger effect = lower value): 0.954 | normalized growth (locus YOR106W, strain vam3, stronger effect = lower value): 0.898 | normalized growth (locus YOR136W, strain idh2, stronger effect = lower value): 0.993 | normalized growth (locus YOR144C, strain elg1, stronger effect = lower value): 0.996 | normalized growth (locus YOR184W, strain ser1, stronger effect = lower value): 1.02 | normalized growth (locus YOR231W, strain MKK1, stronger effect = lower value): 1.07 | normalized growth (locus YOR265W, strain rbl2, stronger effect = lower value): 0.996 | normalized growth (locus YOR270C, strain vph1, stronger effect = lower value): 0.755 (active) | normalized growth (locus YOR290C, strain snf2, stronger effect = lower value): 1.02 | normalized growth (locus YOR316C, strain cot1, stronger effect = lower value): 0.997 | normalized growth (locus YPL051W, strain arl3, stronger effect = lower value): 0.914 (active) | normalized growth (locus YPL078C, strain atp4, stronger effect = lower value): 1.01 | normalized growth (locus YPL106C, strain sse1, stronger effect = lower value): 0.919 | normalized growth (locus YPL240C, strain hsp82, stronger effect = lower value): 0.991 | normalized growth (locus YPL256C, strain CLN2, stronger effect = lower value): 1.17 | normalized growth (locus YPR119W, strain clb2, stronger effect = lower value): 0.988 | normalized growth (locus YPR141C, strain kar3, stronger effect = lower value): 0.993 | normalized growth (locus YPR163C, strain tif3, stronger effect = lower value): 0.997 | normalized growth (locus YPR167C, strain met16, stronger effect = lower value): 1 | normalized growth (strain wtn01, stronger effect = lower value): 0.999
